# PubChem BioAssay (NCATS)
# Values without a mark were called inactive. Inconclusive results are not listed. Where a call stands in place of a potency, no number is given. Calls of active or inactive are those of the source. Unless noted, calls come from the whole dose curve; as a rule, active = well fitted curve in the direction sought with a large enough effect; inconclusive = small, poorly fitted or top-dose-only effect, or another doubt; inactive = no such curve, though single readings can be large; an effect the other way counts as inactive or inconclusive.
# What was measured:
# [1] = target: Protein phosphatase 1D (Homo sapiens) (UniProt O15297); test: Rhodamine-PBP qHTS Assay for Modulators of WT P53-Induced Phosphatase 1 (WIP1) (AID 1347425)
# Protein phosphatase 1D (Homo sapiens), sequence (O15297 whole entry, looked up): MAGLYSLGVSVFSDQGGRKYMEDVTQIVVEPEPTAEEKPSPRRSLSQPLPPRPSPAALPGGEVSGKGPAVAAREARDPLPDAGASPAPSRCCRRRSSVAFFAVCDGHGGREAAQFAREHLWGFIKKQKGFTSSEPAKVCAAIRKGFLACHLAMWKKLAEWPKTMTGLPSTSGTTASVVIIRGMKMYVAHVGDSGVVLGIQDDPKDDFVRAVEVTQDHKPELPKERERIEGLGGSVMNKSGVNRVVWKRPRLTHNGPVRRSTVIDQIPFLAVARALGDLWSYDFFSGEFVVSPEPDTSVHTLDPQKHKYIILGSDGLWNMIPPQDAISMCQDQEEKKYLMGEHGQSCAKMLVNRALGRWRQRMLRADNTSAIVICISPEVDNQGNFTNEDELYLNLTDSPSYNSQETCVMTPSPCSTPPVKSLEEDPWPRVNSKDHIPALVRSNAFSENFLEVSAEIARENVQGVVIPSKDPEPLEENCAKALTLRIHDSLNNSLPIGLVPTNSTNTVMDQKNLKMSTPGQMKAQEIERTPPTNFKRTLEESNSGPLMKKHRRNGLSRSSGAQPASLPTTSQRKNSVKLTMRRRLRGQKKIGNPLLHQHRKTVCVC
# Summary of the method: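 5 nM WIP1 + 10 uM Rh-PBP, 50 mM Tris pH 7.5, 30 mM MgCl2, 1 mM TCEP, 0.1 mM EGTA, BSA; cpds pinned, 1 hr RT; + 10 uM phosphopeptide; fluorescence 1-min reads x 11 min; delta = f1 - f0.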
# [2] = Primary qHTS for inhibitors of La Crosse Virus (LACV) - induced cell death in SH-SY5Y cells (AID 1508616);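 note: top concentration of the series differs between compounds; higher means more rescue of cells from virus-induced death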
# Summary of the method: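 SH-SY5Y, 6000 cells/well; cpd via pin tool in DMSO; LACV 0.01 MOI; 6 d 37C 5% CO2; ATPLite, 5 min RT; luminescence normalized to ±virus DMSO controls.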
# [3] = target: Calcium and integrin-binding protein 1 (Homo sapiens) (UniProt Q99828); test: Primary qHTS for Identification of Calcium Integrin Binding Protein 1 (CIB1) Competitor (AID 1508620);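 note: GST tagged CIB1 binding a fluorescein labelled alphaIIb integrin peptide tracer; top concentration of the series differs between compounds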
# Calcium and integrin-binding protein 1 (Homo sapiens), sequence (Q99828 whole entry, looked up): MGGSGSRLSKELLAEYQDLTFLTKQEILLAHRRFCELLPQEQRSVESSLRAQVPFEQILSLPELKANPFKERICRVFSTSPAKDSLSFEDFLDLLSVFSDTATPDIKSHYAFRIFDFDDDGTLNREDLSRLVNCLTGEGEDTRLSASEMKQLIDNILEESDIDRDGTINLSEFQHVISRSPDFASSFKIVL
# Summary of the method: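 CIB1-GST (1 uM final) and compound incubated 15 min at room temperature before adding FITC-alphaIIb peptide tracer (100 nM final). Competition for binding read by fluorescence polarization (ex 480, em 540) after another 15 min at room temperature.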
# [4] = target: Cytochrome P450 2C9 (Homo sapiens) (UniProt P11712); test: Cytochrome P450 family 2 subfamily C member 9 (CYP2C9) small molecule antagonists: luciferase biochemical (cell-free) qHTS assay (AID 1645842; active = well fitted curve in the direction sought with a large enough effect in the repeat runs; an effect the other way counts as inactive or inconclusive; note: nearly all actives have a fitted effect of over 55% in size; note: potency is the fitted concentration of half-maximal effect; for activity change, negative = inhibition: series mostly up to about 57 µM)
# Cytochrome P450 2C9 (Homo sapiens), sequence (P11712 whole entry, looked up): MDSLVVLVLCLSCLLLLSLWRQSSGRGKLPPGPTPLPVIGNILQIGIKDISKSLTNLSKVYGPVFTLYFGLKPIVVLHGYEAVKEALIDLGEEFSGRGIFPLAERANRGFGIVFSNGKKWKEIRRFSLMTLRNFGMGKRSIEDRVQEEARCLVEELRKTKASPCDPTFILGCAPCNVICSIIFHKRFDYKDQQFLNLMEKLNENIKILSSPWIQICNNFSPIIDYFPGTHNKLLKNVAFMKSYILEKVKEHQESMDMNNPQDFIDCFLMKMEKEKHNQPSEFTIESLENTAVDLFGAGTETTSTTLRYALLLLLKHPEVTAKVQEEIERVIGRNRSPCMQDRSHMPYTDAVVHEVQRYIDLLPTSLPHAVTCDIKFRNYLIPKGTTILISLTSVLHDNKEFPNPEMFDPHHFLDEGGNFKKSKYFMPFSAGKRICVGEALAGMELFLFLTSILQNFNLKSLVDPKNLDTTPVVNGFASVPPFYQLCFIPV
# Summary of the method: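 P450-Glo CYP2C9 system: proluciferin substrate with enzyme in mix containing 0.4% BSA, 10 min at room temperature, then NADPH regeneration solution added and incubated 1 h at 37C. Detection reagent stopped reaction; luminescence read after 20 min as RLU.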
# [5] = Primary qHTS for small molecule stabilizers of the endoplasmic reticulum resident proteome: Secreted ER Calcium Modulated Protein (SERCaMP) assay (AID 1508630)
# Summary of the method: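 The SH-SY5Y reporter protocol was run at 3 concentrations up to 38.3 uM (primary) or 11 concentrations (follow-up): 16 h compound, 100 nM thapsigargin for 4 h, then extracellular luciferase luminescence.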
# [6] = A High-Content qHTS Against Drug Library for the Identification of Small Molecules that Inhibit DYT1 Early Onset Primary Dystonia-Associated Cell Pathology (AID 1645839; calls by dose curve; note: series mostly up to about 46 µM)
# Summary of the method: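 High-content imaging quantified EGFP-TorsinA mislocalization in HEK293-derived cells inducibly expressing DYT1 mutant torsinA, after 48 h exposure to compound given together with tetracycline induction. Cell count served as a toxicity channel alongside %pathology.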
# [7] = Primary qHTS for inhibitors of SARS-S pseudo-typed particle cell entry (AID 1479145; calls by dose curve; note: series mostly up to about 57 µM; nearly all actives have a fitted effect of over 45% in size)
# [8] = Primary qHTS for Huh7 cytotoxicity: counterscreen for inhibitors of MERS-S pseudotyped particle cell entry (AID 1479147; calls by dose curve)
# [9] = Primary qHTS for inhibitors of MERS-S pseudo-typed particle cell entry (AID 1479149; calls by dose curve; note: nearly all actives have a fitted effect of over 60% in size; for activity change, negative = inhibition: series mostly up to about 57 µM)
# [10] = Primary qHTS for Vero E6 cytotoxicity: counterscreen for inhibitors of SARS-S pseudo-typed particle cell entry (AID 1479150; calls by dose curve)
# [11] = target: Calcium and integrin-binding protein 1 (Homo sapiens) (UniProt Q99828); test: Validation qHTS for Identification of Calcium Integrin Binding protein 1 (CIB1) Competitor (AID 1508618)
# Summary of the method: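 Displacement of FITC-alphaIIb peptide (100 nM) from CIB1-GST (1 uM) is monitored by polarization in quantitative HTS format; buffer carries 5 mM CaCl2 and 125 mM NaCl at pH 7.4, incubations are at room temperature.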
# [12] = Counterscreen qHTS for small molecule stabilizers of the endoplasmic reticulum resident proteome: GLuc-NoTag assay (AID 1508627); note: series mostly up to about 76 µM
# Summary of the method: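 Counterscreen line: SH-SY5Y-GLuc-NoTag cells, treated with compound 19 hr before a 4 hr, 100 nM thapsigargin calcium depletion. Secreted Gaussia luciferase in the medium was measured by luminescence after coelenterazine was added (0.07x final), with cells unlysed.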
# [13] = Cell Viability qHTS for small molecule stabilizers of the endoplasmic reticulum resident proteome (AID 1508629); details: cell viability counter-screen, 100 nM thapsigargin for final 4 h;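 note: human SH-SY5Y neuroblastoma cells carrying the GLuc-SERCaMP reporter; compound exposure about 46 h in total before the viability read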
# [14] = target: Calcium and integrin-binding protein 1 (Homo sapiens) (UniProt Q99828); test: Confirmatory qHTS for Identification of Calcium Integrin Binding Protein 1 (CIB1) Competitor (AID 1508617); note: potency is the fitted concentration of half-maximal effect; nearly all actives have a fitted effect of over 65% in size
# Summary of the method: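 Confirmatory qHTS measures displacement of a FITC-alphaIIb peptide (100 nM) from CIB1-GST (1 uM) by fluorescence polarization. Calcium-containing HEPES buffer, pH 7.4; two 15 min room-temperature incubations.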
# [15] = target: Cytochrome P450 2D6 (Homo sapiens) (UniProt P10635); test: Cytochrome P450 family 2 subfamily D member 6 (CYP2D6) small molecule antagonists: luciferase biochemical (cell-free) qHTS assay (AID 1645840; active = well fitted curve in the direction sought with a large enough effect in the repeat runs; an effect the other way counts as inactive or inconclusive; note: nearly all actives have a fitted effect of over 55% in size; note: potency is the fitted concentration of half-maximal effect; for activity change, negative = inhibition: series mostly up to about 57 µM)
# Cytochrome P450 2D6 (Homo sapiens), sequence (P10635 whole entry, looked up): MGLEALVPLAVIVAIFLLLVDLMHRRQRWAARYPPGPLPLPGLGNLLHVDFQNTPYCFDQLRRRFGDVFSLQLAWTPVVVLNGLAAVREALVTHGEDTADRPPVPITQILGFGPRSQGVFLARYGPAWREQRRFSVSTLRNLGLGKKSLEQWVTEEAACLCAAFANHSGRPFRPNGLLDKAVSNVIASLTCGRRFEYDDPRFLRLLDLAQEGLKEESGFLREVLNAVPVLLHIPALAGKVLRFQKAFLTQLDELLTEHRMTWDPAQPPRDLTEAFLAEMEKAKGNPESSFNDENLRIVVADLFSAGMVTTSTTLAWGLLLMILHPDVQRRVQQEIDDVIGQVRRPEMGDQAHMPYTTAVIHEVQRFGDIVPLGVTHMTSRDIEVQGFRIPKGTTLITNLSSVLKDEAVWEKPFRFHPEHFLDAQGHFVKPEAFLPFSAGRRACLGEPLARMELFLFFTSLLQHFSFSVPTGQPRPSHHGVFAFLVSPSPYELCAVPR
# Summary of the method: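 P450-Glo CYP2D6 system: proluciferin substrate converted by enzyme to luciferin, read by luminescence proportional to activity. Enzyme-substrate mix with compound 10 min at room temperature, then NADPH regeneration 1 h before detection reagent.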
# [16] = target: Single-stranded DNA cytosine deaminase (Homo sapiens) (UniProt Q9GZX7); test: Validation qHTS assay for inhibitors of Activation Induced Cytidine Deaminase (AID): AID signal (AID 1347429)
# Single-stranded DNA cytosine deaminase (Homo sapiens), sequence (Q9GZX7 whole entry, looked up): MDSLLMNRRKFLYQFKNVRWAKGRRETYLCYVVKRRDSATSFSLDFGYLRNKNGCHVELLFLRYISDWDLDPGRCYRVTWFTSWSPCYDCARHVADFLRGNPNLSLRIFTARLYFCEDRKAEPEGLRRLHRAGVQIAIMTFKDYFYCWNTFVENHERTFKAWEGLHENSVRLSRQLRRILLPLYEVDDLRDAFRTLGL
# Summary of the method: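 Steps: dispense AID with UDG; pin-transfer compound up to 114 uM final; add DJC20/DJC23 substrate and hold 4 hr at room temperature; add NaOH, hold 30 min; read FRET signal (540/590 nm).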
# [17] = Validation qHTS assay for inhibitors of Activation Induced Cytidine Deaminase (AID): UDG Counterscreen signal (AID 1347427)
# Summary of the method: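 Fluorescence at 560 nm excitation, 665 nm emission reports UDG signal after 250 mM NaOH (2x) addition and 30 min. Enzymes (AID 1 uM, UDG 2 U/mL, at 4/3x) preincubated 10 min with compound, then 4 h with 4x 250 nM DJC20/DJC23 substrate at room temperature.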
# [18] = Confirmatory qHTS for small molecule stabilizers of the endoplasmic reticulum resident proteome: Secreted ER Calcium Modulated Protein (SERCaMP) assay (AID 1508628); note: series mostly up to about 76 µM; nearly all actives have a fitted effect of over 40% in size
# Summary of the method: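 Reporter secretion upon ER calcium depletion (100 nM thapsigargin, 4 h, 37C) is measured as medium luminescence with coelenterazine, after 16 h compound pretreatment of SH-SY5Y-GLuc-SERCaMP cells; primary at three concentrations up to 38.3 uM, follow-up at 11 (up to 76.6 uM).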
structure (smiles),measurement,setting,value
Cc1ccc(Cl)c(O)c1,outcome,[1],inactive
same,outcome,[2],inactive
same,outcome,[3],inactive
same,Potency,[4],inactive
CC(C)NCC(O)c1ccc([N+](=O)[O-])cc1 (stereo not drawn),outcome,[1],inactive
same,outcome,[2],inactive
same,outcome,[3],inactive
same,Potency,[5],inactive
same,Potency,[6],inactive
same,Potency,[4],inactive
CC(Cc1ccc(O)cc1)NCC(O)c1cc(O)cc(O)c1 (stereo not drawn),outcome,[1],inactive
same,Potency,[7],inactive
same,Potency,[8],inactive
same,Potency,[9],inactive
same,Potency,[10],inactive
same,outcome,[2],inactive
same,outcome,[11],inactive
same,outcome,[3],inactive
same,Potency,[5],inactive
same,Potency,[4],inactive
Nc1ccc(Cl)cc1N,outcome,[1],inactive
same,outcome,[2],inactive
same,outcome,[3],inactive
same,Potency,[12],inactive
same,max response,[13],1.89%
same,Potency,[4],23.3 µM (active)
CCCCCCCCCCCCCCCC[N+](C)(C)C,outcome,[1],inactive
same,Potency,[8],inactive
same,outcome,[2],inactive
same,Potency,[14],70.8 µM (active)
same,Potency,[5],inactive
same,Potency,[4],inactive
COc1ccc(C(c2ccc(OC)cc2)C(Cl)(Cl)Cl)cc1,outcome,[1],inactive
same,outcome,[3],inactive
same,Potency,[15],inactive
same,Potency,[4],1.49 µM (active)
O=S(=O)(c1ccc(Cl)cc1)c1ccc(Cl)cc1,outcome,[1],inactive
same,outcome,[2],inactive
same,Potency,[5],inactive
same,Potency,[4],27.8 µM (active)
CS(=N)(=O)CC[C@H](N)C(=O)O (stereo partly drawn),outcome,[16],inactive
same,outcome,[2],inactive
same,outcome,[11],inactive
O=[N+]([O-])c1cc([N+](=O)[O-])c2ccccc2c1,outcome,[1],inactive
same,outcome,[2],inactive
same,Potency,[5],inactive
same,Potency,[4],inactive
Cn1cnc(CCN)c1,outcome,[16],inactive
same,outcome,[2],inactive
same,outcome,[11],inactive
COC(=O)[C@@H](N)CCCN=C(N)N[N+](=O)[O-],outcome,[16],inactive
same,outcome,[2],inactive
same,outcome,[11],inactive
same,outcome,[3],inactive
same,Potency,[5],inactive
CN[C@@H](C)[C@H](O)c1ccccc1,outcome,[1],inactive
same,outcome,[2],inactive
same,Potency,[5],inactive
same,Potency,[15],inactive
same,Potency,[4],inactive
CCC1(CCC(C)C)C(=O)NC(=O)NC1=O,outcome,[1],inactive
same,outcome,[2],inactive
same,outcome,[3],inactive
same,Potency,[4],inactive
COc1cc(C(O)CN)ccc1O (stereo not drawn),outcome,[17],inactive
same,outcome,[16],inactive
same,outcome,[2],inactive
same,outcome,[11],inactive
same,Potency,[5],inactive
NC(=NCCC[C@H](N)C(=O)O)N[N+](=O)[O-],outcome,[17],inactive
same,outcome,[16],inactive
same,outcome,[2],inactive
same,outcome,[11],inactive
same,Potency,[5],inactive
CC(=O)NCCc1c[nH]c2ccccc12,outcome,[16],inactive
same,outcome,[2],inactive
same,outcome,[11],inactive
same,outcome,[3],inactive
same,Potency,[5],inactive
CC(C)(C)NC[C@H](O)c1ccc(O)cc1Cl,outcome,[1],inactive
same,outcome,[2],inactive
same,outcome,[3],inactive
same,Potency,[4],inactive
O=C(O)CC[N+](=O)[O-],outcome,[17],inactive
same,outcome,[16],inactive
same,outcome,[2],inactive
same,outcome,[11],inactive
NCCc1c[nH]c2ccccc12,outcome,[17],inactive
same,outcome,[16],inactive
same,outcome,[2],inactive
same,outcome,[11],inactive
same,Potency,[5],inactive
NC(=O)CN1CC(O)CC1=O (stereo not drawn),outcome,[17],inactive
same,outcome,[16],inactive
same,outcome,[2],inactive
same,outcome,[11],inactive
CC(C)NC(C)Cc1ccc(I)cc1 (stereo not drawn),outcome,[16],inactive
same,Potency,[8],inactive
same,Potency,[10],inactive
same,outcome,[11],inactive
same,Potency,[5],inactive
CCCN(CCC)[C@@H]1CCc2ccc(O)cc2C1,outcome,[17],inactive
same,outcome,[16],inactive
same,outcome,[2],inactive
same,outcome,[11],inactive
same,Potency,[5],inactive
NCc1cc(=O)[nH]o1,outcome,[16],inactive
same,outcome,[2],inactive
same,outcome,[11],inactive
same,Potency,[12],inactive
same,Potency,[18],inactive
same,Potency,[5],inactive
CNCCc1c[nH]c2ccc(O)cc12,outcome,[16],inactive
same,outcome,[2],inactive
same,outcome,[11],inactive
Oc1ccc2c3c1O[C@H]1c4[nH]c5c(c4C[C@@]4(O)[C@@H](C2)N(CC2CC2)CC[C@]314)C[C@@]1(O)[C@H]2Cc3ccc(O)c4c3[C@@]1(CCN2CC1CC1)[C@H]5O4,outcome,[16],inactive
same,outcome,[2],inactive
same,outcome,[11],inactive
same,outcome,[3],inactive
same,Potency,[5],inactive
CCO/N=C(\CC)C1=C(O)CC(c2c(C)cc(C)cc2C)CC1=O (stereo not drawn),outcome,[1],inactive
same,outcome,[2],inactive
same,Potency,[5],inactive
same,Potency,[4],4.48 µM (active)
c1ccc(C2(c3ccccc3)CC2C2=NCCN2)cc1 (stereo not drawn),outcome,[16],inactive
same,Potency,[8],inactive
same,Potency,[9],inactive
same,Potency,[10],inactive
same,outcome,[2],inactive
CC(=O)[C@H]1CCC2C3CC[C@H]4C[C@H](O)CC[C@]4(C)C3CC[C@@]21C (stereo partly drawn),outcome,[17],inactive
same,outcome,[16],inactive
same,outcome,[2],inactive
same,outcome,[11],inactive
same,Potency,[5],inactive
S=C(SSC(=S)N1CCCCC1)N1CCCCC1,outcome,[1],inactive
same,Potency,[5],inactive
NC(CP(=O)(O)O)C(=O)O (stereo not drawn),outcome,[16],inactive
same,outcome,[2],inactive
same,outcome,[11],inactive
same,Potency,[5],inactive
O=[N+]([O-])c1c(Cl)c(Cl)cc(Cl)c1Cl,outcome,[1],inactive
same,outcome,[2],inactive
same,Potency,[15],inactive
same,Potency,[4],inactive
CCCN(CCC)C1CCc2ccc(O)cc2C1 (stereo not drawn),outcome,[16],inactive
same,outcome,[2],inactive
same,outcome,[11],inactive
same,Potency,[5],inactive
CC1=NN=C(c2ccc(N)cc2)c2cc3c(cc2C1)OCO3,outcome,[16],inactive
same,outcome,[2],inactive
same,outcome,[11],inactive
same,outcome,[3],inactive
same,Potency,[5],inactive
same,Potency,[15],19 µM (active)
same,Potency,[4],7.56 µM (active)
CCCN1CCO[C@@H]2c3cc(O)ccc3OC[C@H]21,outcome,[17],inactive
same,outcome,[16],inactive
same,outcome,[2],inactive
same,outcome,[11],inactive
same,Potency,[5],inactive
CC1=C(C(=O)O)N2C(=O)[C@@H](N)[C@H]2SC1,"activity change, negative = inhibition",[1],6.57% [at 23.8 µM]
same,activity change,[2],-1.92% [at 1.78 µM]
same,Potency,[5],inactive
same,Potency,[15],inactive
same,Potency,[4],inactive
Clc1cnc(Oc2ccc(Oc3ncc(Cl)cc3Cl)cc2)c(Cl)c1,outcome,[17],inactive
same,outcome,[16],inactive
same,outcome,[2],inactive
same,outcome,[11],inactive
same,Potency,[5],inactive
NCCc1c[nH]c2ccc(O)cc12,outcome,[17],inactive
same,outcome,[16],inactive
same,outcome,[2],inactive
same,outcome,[11],inactive
same,Potency,[5],inactive
CN1C2CCC1CC(OC(=O)c1cc(Cl)cc(Cl)c1)C2 (stereo not drawn),outcome,[16],inactive
same,outcome,[2],inactive
same,outcome,[11],inactive
C[C@@H]1O[C@H](C[N+](C)(C)C)C[C@H]1O,outcome,[16],inactive
same,outcome,[2],inactive
same,outcome,[11],inactive
same,Potency,[5],inactive
S=C(NC1CCCCC1)N1CCC(c2cnc[nH]2)CC1,outcome,[17],inactive
same,outcome,[16],inactive
same,outcome,[2],inactive
same,outcome,[11],inactive
same,outcome,[3],inactive
same,Potency,[5],inactive
